Source: PubChem BioAssay (Tox21)
“And” between values parts separate entries of the source, which are not always exact repeats. Equal values may be shown once. Inconclusive results are not listed. The source holds several records for some structures; these can differ, active in one and inactive in another. The source made the active and inactive calls. Unless noted, calls come from the whole dose curve; as a rule, active = well fitted curve in the direction sought with a large enough effect in the repeat runs; inconclusive = weak or mixed curves; inactive = no such curve, though single readings can be large; an effect the other way counts as inactive or inconclusive.

Key:
[1] = molecular target: Luciferin 4-monooxygenase (Photinus pyralis) (UniProt P08659); assay: qHTS assay to identify small molecule inhibitors of firefly luciferase (AID 1224835); note: nearly all actives have a fitted effect of over 25% in size
Summary of the method: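 Inhibition of purified Photinus luciferase is measured by luminescence. Substrate levels (D-luciferin, ATP) sit at their KM values. Each compound is tested in a concentration series.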

[2] = qHTS assay to identify small molecule antagonists of the constitutive androstane receptor (CAR) signaling pathway - cell viability counter screen (AID 1224837); note: nearly all actives have a fitted effect of over 45% in size
Summary of the method: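 Multiplexed cytotoxicity read-out for the CAR antagonist screen: double-stable HepG2-CYP2B6-hCAR cells co-treated with 50 nM CITCO (final) and compound over 15 concentrations, incubated 23 hr, then assessed by CellTiter-Fluor fluorescence.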

[3] = molecular target: Nuclear receptor subfamily 1 group I member 3 (Homo sapiens) (UniProt Q14994); assay: qHTS assay to identify small molecule antagonists of the constitutive androstane receptor (CAR) signaling pathway (AID 1224838); note: nearly all actives have a fitted effect of over 40% in size
Summary of the method: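 Compounds were titrated across 15 concentrations onto HepG2 cells double-stably expressing hCAR and a CYP2B6-2.2kb reporter, together with 50 nM CITCO (final). After 24 h at 37 C, luciferase activity was measured by luminescence.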

[4] = molecular target: Nuclear receptor subfamily 1 group I member 3 (Homo sapiens) (UniProt Q14994); assay: qHTS assay to identify small molecule agonists of the constitutive androstane receptor (CAR) signaling pathway (AID 1224839); note: nearly all actives have a fitted effect of over 15% in size
Summary of the method: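 Luminescent ONE-Glo read-out after 24 hr, 37 C exposure of double-stable HepG2-CYP2B6-hCAR reporter cells to a 15-point compound series, in the presence of 0.75 uM PK11195 (final).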

[5] = qHTS assay to identify small molecule antagonists of the estrogen related receptor signaling pathway with the pleiotropic PPARgamma coactivator (PGC) from Tox21 10K library - cell viability counter screen (AID 1224840; active = well fitted cell-killing curve with a large enough effect in the repeat runs, not every such curve was filed as active; note: nearly all actives have a fitted effect of over 40% in size)
Summary of the method: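 Step one, plate 2,000 PGC/ERR cells per well; step two, incubate 6 h at 37 C/5% CO2; step three, pin-transfer compounds; step four, incubate 17.5 h; step five, add CellTiter-Fluor and read fluorescence after 30 min.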

[6] = molecular target: Thyrotropin receptor (Homo sapiens) (UniProt P16473); assay: qHTS assay to identify small molecule agonists of the thyroid stimulating hormone receptor (TSHR) signaling pathway (AID 1224843; calls by dose curve; note: nearly all actives have a fitted effect of over 45% in size)
Summary of the method: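 Screening of the Tox21 10K collection used HEK293 cells engineered with TSHR at 800 cells per well. After a 30-min room-temperature compound exposure, HTRF cAMP reagents were added and fluorescence recorded 1 h later.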

[7] = qHTS assay to identify small molecule agonists of the hypoxia (HIF-1) signaling pathway - cell viability counter screen (AID 1224844; calls by dose curve; note: nearly all actives have a fitted effect of over 50% in size)
Summary of the method: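 Tox21 10K compounds were added to HRE-bla ME-180 cells (0.5% dialyzed FBS) and incubated 17 hrs at 37C; ATP-based CellTiter-Glo luminescence then reported cell viability in the same wells.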

[8] = qHTS assay to identify small molecule agonists of the constitutive androstane receptor (CAR) signaling pathway - cell viability counter screen (AID 1224836); note: nearly all actives have a fitted effect of over 45% in size
Summary of the method: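 Cell viability multiplexed with the CAR agonist screen: CellTiter-Fluor fluorescence after 23 hr at 37 C. HepG2-CYP2B6-hCAR cells got compounds at 15 concentrations with PK11195 at 0.75 uM final.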

[9] = qHTS assay to identify small molecule antagonists of the estrogen related receptor signaling pathway with the pleiotropic PPARgamma coactivator (PGC) from Tox21 10K library (AID 1224841; call rule not given here; note: actives are mostly falling curves and most rising ones were filed inactive; nearly all actives have a fitted effect of over 50% in size)
Summary of the method: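 Antagonism in this quantitative HTS is taken from loss of luciferase signal in PGC/ERR cells. Cells (2,000/well) are treated with compounds in DMSO after a 6 h settling period and read by One-Glo luminescence after 18 h.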

[10] = qHTS assay to identify small molecule agonists of the estrogen related receptor signaling pathway with the pleiotropic PPARgamma coactivator (PGC) from Tox21 10K library (AID 1224842); note: nearly all actives have a fitted effect of over 15% in size
Summary of the method: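 Luminescence from One-Glo (30 min, room temperature) measured after PGC/ERR cells had 18 h at 37 C with pinned compound (23 nL in DMSO). Cells had been seeded at 2,000 per well and pre-incubated 6 h.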

Measured: Potency
Potency is the fitted concentration of half-maximal effect.

Chain of Thyrotropin receptor (Homo sapiens) (P16473 whole entry, looked up): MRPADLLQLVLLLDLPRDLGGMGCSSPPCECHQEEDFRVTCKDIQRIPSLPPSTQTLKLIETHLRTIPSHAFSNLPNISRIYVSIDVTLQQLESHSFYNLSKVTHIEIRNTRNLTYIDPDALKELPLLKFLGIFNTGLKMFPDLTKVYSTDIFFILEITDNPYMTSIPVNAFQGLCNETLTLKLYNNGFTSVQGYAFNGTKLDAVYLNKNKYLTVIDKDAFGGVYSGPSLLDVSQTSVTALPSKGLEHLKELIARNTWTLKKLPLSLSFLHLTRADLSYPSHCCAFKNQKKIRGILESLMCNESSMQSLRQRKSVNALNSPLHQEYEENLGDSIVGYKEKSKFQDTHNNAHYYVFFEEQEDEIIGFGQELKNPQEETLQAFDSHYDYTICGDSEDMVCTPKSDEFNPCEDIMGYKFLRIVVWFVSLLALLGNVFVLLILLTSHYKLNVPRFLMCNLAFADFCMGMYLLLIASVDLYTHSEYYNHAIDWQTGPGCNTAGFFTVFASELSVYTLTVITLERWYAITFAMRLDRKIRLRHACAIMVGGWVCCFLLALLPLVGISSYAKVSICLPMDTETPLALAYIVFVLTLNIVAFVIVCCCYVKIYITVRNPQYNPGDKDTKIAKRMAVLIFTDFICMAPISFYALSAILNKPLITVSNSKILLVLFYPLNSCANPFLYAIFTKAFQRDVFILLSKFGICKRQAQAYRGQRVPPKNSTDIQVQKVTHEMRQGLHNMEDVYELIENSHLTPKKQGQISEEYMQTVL
Chain of Luciferin 4-monooxygenase (Photinus pyralis) (P08659 whole entry, looked up): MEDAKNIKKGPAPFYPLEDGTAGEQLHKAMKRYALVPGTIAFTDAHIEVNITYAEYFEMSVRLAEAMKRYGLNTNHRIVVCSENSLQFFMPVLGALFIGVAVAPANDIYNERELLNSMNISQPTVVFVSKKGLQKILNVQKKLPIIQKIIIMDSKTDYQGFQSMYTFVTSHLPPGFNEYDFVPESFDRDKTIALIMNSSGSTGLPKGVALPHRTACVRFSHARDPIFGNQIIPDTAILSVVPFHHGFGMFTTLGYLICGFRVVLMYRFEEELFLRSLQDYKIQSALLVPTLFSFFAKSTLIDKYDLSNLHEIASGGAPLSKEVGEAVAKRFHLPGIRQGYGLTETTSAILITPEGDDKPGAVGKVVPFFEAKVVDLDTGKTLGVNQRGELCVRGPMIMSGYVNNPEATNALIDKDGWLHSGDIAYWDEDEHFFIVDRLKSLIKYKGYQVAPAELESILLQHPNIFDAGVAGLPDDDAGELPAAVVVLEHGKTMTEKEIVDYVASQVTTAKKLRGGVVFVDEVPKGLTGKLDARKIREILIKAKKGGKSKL
Chain of Nuclear receptor subfamily 1 group I member 3 (Homo sapiens) (Q14994 whole entry, looked up): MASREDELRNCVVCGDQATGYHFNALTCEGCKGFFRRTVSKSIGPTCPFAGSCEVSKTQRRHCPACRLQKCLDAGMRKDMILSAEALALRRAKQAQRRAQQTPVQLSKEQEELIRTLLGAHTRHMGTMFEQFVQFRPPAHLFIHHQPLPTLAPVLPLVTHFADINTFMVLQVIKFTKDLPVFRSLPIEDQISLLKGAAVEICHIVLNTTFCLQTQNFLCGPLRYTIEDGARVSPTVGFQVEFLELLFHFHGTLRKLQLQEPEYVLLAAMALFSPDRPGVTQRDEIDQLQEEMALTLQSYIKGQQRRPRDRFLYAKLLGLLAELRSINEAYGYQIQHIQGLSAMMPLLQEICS

O=C1CC[C@@]2(O)[C@H]3Cc4ccc(O)c5c4[C@@]2(CCN3CC2CC2)[C@H]1O5
not listed: [8] | [9] | [10]
inactive: all other assays above

CC(=O)NNc1ccccc1
not listed: [1] | [5]
inactive: all other assays above

C[N+]1(CCF)[C@@H]2CC[C@H]1CC(OC(=O)C(O)(c1ccccc1)c1ccccc1)C2 (some centres undefined)
inactive: [1] | [2] | [4] | [5] | [6] | [7]

[Cl-].[Cl-].[Hg+2]
active: [8] 60.8 µM and 7.7 µM | [2] 60.8 µM and 5.45 µM | [5] 15.3 µM and 2.43 µM | [7] 43.5 µM

O=C(O)CCCOc1ccc(Cl)cc1Cl
inactive: [2] | [3] | [4] | [5] | [6] | [7]

O=[N+]([O-])/C=C/c1ccccc1
active: [8] 27.8 µM and 24.3 µM | [2] 30.6 µM | [3] 24.7 µM and 24.3 µM | [5] 15.6 µM and 24.3 µM | [10] 9.85 µM and 13.7 µM | [7] 24.9 µM and 54.9 µM
inactive: [4] | [9] | [6]

C[Si](Cn1cncn1)(c1ccc(F)cc1)c1ccc(F)cc1
inactive: [1] | [2] | [10] | [6] | [7]
active: [9] 39.8 µM and 48.6 µM

O=C(O)C(O)C(O)C(=O)O (centres undefined)
inactive: [1] | [5] | [7]

Clc1ccc(Cl)c(Cl)c1
2.98 µM (active) and inactive: [6]
not listed: [1] | [8]
inactive: all other assays above

COc1cc(CC(C)N)c(OC)cc1Br (centres undefined)
inactive: [1] | [10] | [6] | [7]

CCOP(=O)(SC(C)CC)N1CCSC1=O (centres undefined)
inactive: [1] | [2] | [4] | [5] | [6] | [7]

COc1ccc2c(c1OC)C(=O)O[C@H]2[C@@H]1c2cc3c(cc2CCN1C)OCO3
inactive: [1] | [3] | [4] | [5] | [6] | [7]

NP(N)(=O)NC(=O)c1ccc(F)cc1
not listed: [3] | [4] | [8]
inactive: all other assays above

CC(C)(C)NCC(O)c1cc(Cl)c(N)c(C(F)(F)F)c1 (centres undefined)
active: [6] 2.1 nM
not listed: [2] | [3] | [8]
inactive: all other assays above

CCCN(CCC)C(=O)Cc1c(-c2ccc(Cl)cc2)nc2ccc(Cl)cn12
inactive: [8] | [2] | [3] | [5] | [6] | [7]

C[CH2][Hg][S]c1ccccc1C(=O)O
active: [8] 19.3 µM and 11.9 µM | [2] 12.2 µM and 7.5 µM | [3] 12.2 µM and 6.68 µM | [5] 4.33 µM and 11.9 µM | [10] 1.22 µM and 2.37 µM | [7] 616 nM and 1.9 µM
inactive: [4] | [9] | [6]

CCCCNC(=O)OCC#CI
inactive: [1] | [4] | [10]
active: [3] 54.2 µM and 24.3 µM | [5] 68.2 µM and 61.1 µM | [6] 8.59 µM and 4.33 µM | [7] 48.7 µM

CN(C)c1ccc(N=O)cc1
inactive: [9]
active: [2] 30.7 µM and 27.3 µM | [3] 43.4 µM and 43.3 µM | [4] 4.87 µM | [5] 19.4 µM and 30.6 µM | [10] 9.72 µM and 8.63 µM

C=CCOC(=O)C(C)(C)OC(=O)c1cc(-n2c(=O)cc(C(F)(F)F)n(C)c2=O)ccc1Cl
inactive: [1] | [2] | [3] | [5] | [10] | [7]

CCCN(CCOc1c(Cl)cc(Cl)cc1Cl)C(=O)n1ccnc1
inactive: [1] | [3] | [10] | [7]
active: [4] 54.5 µM | [9] 55.6 µM and 27.3 µM

O=P(OCC(Br)CBr)(OCC(Br)CBr)OCC(Br)CBr (centres undefined)
inactive: [1] | [3] | [4] | [5] | [6] | [7]

c1ccc2c(c1)-c1cccc3cccc-2c13
active: [4] 34.7 µM and 30.6 µM
not listed: [1] | [9] | [10]
inactive: all other assays above

Oc1cccc(Cl)c1
not listed: [3] | [4] | [8]
inactive: all other assays above

O=C(NCNC(=O)NC1C(=O)NC(=O)N1CO)NC1C(=O)NC(=O)N1CO (centres undefined)
inactive: [1] | [5] | [9] | [10] | [6] | [7]

C#CC(O)(C=CCl)CC (centres undefined)
inactive: [1] | [2] | [5] | [6] | [7]

C=CCN1C[C@H](C)N([C@H](c2ccc(C(=O)N(CC)CC)cc2)c2cccc(OC)c2)C[C@H]1C
not listed: [2] | [8] | [9]
inactive: all other assays above

CCCCCCCCn1sccc1=O
active: [1] 35.7 µM and 41.8 µM | [2] 30.7 µM and 5.71 µM | [5] 30.7 µM and 11.4 µM | [9] 30.7 µM | [7] 4.91 µM and 3.63 µM
inactive: [10]

COC(=O)C1(O)c2ccccc2-c2ccccc21
inactive: [1] | [2] | [5] | [6] | [7]

C=CC(C)(CCC=C(C)C)OC(=O)c1ccccc1N (centres undefined)
not listed: [1] | [9] | [10]
inactive: all other assays above

CCOC(C(=O)OCCN(C)C)(c1ccccc1)c1ccccc1
not listed: [4] | [6] | [8]
inactive: all other assays above

Cc1ccc(N)c(C)c1
inactive: [1] | [2] | [5] | [7]

C[N+](C)(C)CCOC(=O)C(O)(c1ccccc1)c1ccccc1
inactive: [1] | [2] | [5] | [7]

CCN(C(C)=O)c1cccc(-c2ccnc3c(C#N)cnn23)c1
inactive: [1] | [2] | [5] | [6] | [7]

Cc1ncc(C[n+]2csc(CCO)c2C)c(N)n1
not listed: [1] | [9] | [10]
inactive: all other assays above

C=C(C)C(=O)OCCCCOC(=O)C(=C)C
not listed: [1] | [8]
inactive: all other assays above

CCCCCCCCCCCC[N+](C)(C)CCOc1ccccc1
active: [5] 61.1 µM and 29.8 µM
24.6 µM (active) and inactive: [7]
inactive: [1] | [3] | [4] | [10]
48.6 µM (active) and inactive: [6]

CN1CC[C@]23c4c5ccc(O)c4O[C@H]2[C@@H](O)C=C[C@H]3[C@H]1C5
not listed: [4] | [8] | [9]
inactive: all other assays above

CC(O)CN1CCN(CC(=O)[O-])CCN(CC(=O)[O-])CCN(CC(=O)[O-])CC1.[Gd+3] (centres undefined)
inactive: [1] | [2] | [5] | [6] | [7]

O=C(O)C(F)(F)C(F)(F)C(F)(F)C(F)(F)C(F)(F)C(F)(F)C(F)(F)C(F)(F)F
inactive: [8] | [2] | [5] | [6]
active: [7] 8.71 µM

SCc1ccccc1
not listed: [1] | [9] | [10]
inactive: all other assays above
